Molecules are shown by their SMILES. Results filed as inconclusive are left out. Values without a mark were called inactive. Activity calls are given as the source filed them. Calls come from the whole dose curve; as a rule, active = well fitted inhibition curve with a large enough effect; inconclusive = small, poorly fitted or top-dose-only effect; inactive = flat fitted curve, though single readings scatter.
% is set by controls: 0 for no effect and ±100 for the full control effect; potency is the fitted concentration of half-maximal effect.

For the test, the system named is HEK293. The test is described as follows: Cytotoxic Profiling of Annotated Libraries Using Quantitative High-Throughput Screening (AID 1296008). Note: nearly all actives have a fitted effect of over 60% in size. The conditions noted are these: Five cell lines viability, CellTiter-Glo ATP luminescence, 48-72 h; max response: active compounds read low. An outline of the steps:
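Compounds were pin-transferred onto cells and incubated 48 or 72 hr at 37 degree Celsius, 95% humidity. CellTiter-Glo was added, plates sat 10 min at room temperature, then ATP-coupled luminescence was imaged as the viability read-out.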
On to `CC[C@H]1C2CC3[C@@H]4N(C)c5ccccc5[C@]45C[C@@H]([C@H]2[C@H]5O)N3[C@@H]1O`, for which the max response was 0.828%.
As for `CO[C@@H]1C[C@H](O[C@H]2CC[C@@]3(C)C(CCC4C3CC[C@]3(C)[C@@H](C5=CC(=O)OC5)[C@@H](OC(C)=O)CC43O)C2)O[C@H](C)[C@@H]1O[C@H]1O[C@H](CO[C@@H]2O[C@H](CO)[C@@H](O)[C@H](O)[C@H]2O)[C@@H](O)[C@H](O)[C@H]1O` (some centres undefined), the Potency is 873 nM (active).
In the case of `CC[C@@]1(O)C(=O)OCc2c1cc1n(c2=O)Cc2cc3c(OC)cccc3nc2-1`, the Potency was 50.8 nM (active).
On to `CC1=CC2OC3[C@H](O)C[C@@](C)([C@]34CO4)[C@@]2(CO)[C@H](O)C1=O` (some centres undefined), for which the Potency was 1640 nM (active).
For `CC(=O)O[C@H]1CC[C@@]2(CI)C(=CC[C@@H]3[C@@H]2CC[C@]2(C)C(=O)CC[C@@H]32)C1`, the max response is -18.2%.
For `C=C1[C@@H](C)[C@H]2[C@H](Cc3ccccc3)NC(=O)[C@]23OC(=O)/C=C/C(=O)CCC[C@@H](C)C/C=C/[C@H]3[C@@H]1O`, the Potency was 1840 nM (active).
Consider `C[C@H](CCC(=O)O)C[C@H](C)C[C@H](C)C(=O)/C=C(\O)[C@H](C)C[C@H](C)C/C=C/[C@@H](C)[C@@H](O)[C@@H](C)[C@@H](O)C[C@@H]1CC[C@@](C)([C@H]2CC[C@@](C)([C@@H](C)O)O2)O1`, for which the Potency is 5020 nM (active).
For the compound `CN(C)c1cc2c(cc1Sc1nc3c(N)nccc3n1CCNCC(C)(C)C)OCO2`, the Potency is 580 nM (active).
Still for that read-out and setting: for `C[C@H]1C/C=C/[C@H]2[C@@H]3O[C@]3(C)[C@@H](C)[C@H]3[C@H](Cc4ccccc4)NC(=O)[C@]32OC(=O)O/C=C/[C@@](C)(O)C1=O` the value was 399 nM (active).

Values taken from PubChem BioAssay (NCATS).
